Only a selection was taken, and hits are over-represented in it overall.
Giardia killer = Giardia lamblia killing | Giardia lamblia trophozoite viability | activity change, % at 7.66 µM, hits read low | 340,000 compounds, 0.15% hits | AID 540267; in the data active = activity change below about -80%; inconclusive = between about -30% and that limit;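 also: parasites exposed to compound for two days anaerobically before the ATP read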
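Trophozoite viability was measured as ATP-dependent luminescence, read 15-30 min after reagent addition. Before that, parasites at 100 cells/well were exposed to compounds for 48 h, anaerobically, at 37 deg C.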
ERG Ets-DNA blk = blocks human ERG Ets domain binding to DNA; P11308; fluorescence polarization, His-ERG Ets domain / labelled DNA; Potency, µM (highest dose often 76.9 µM), most hits filed as inhibitors; 370,000 compounds, 0.028% hits; AID 624246; active = well fitted inhibition curve with a large enough effect in the polarisation, with a control signal flat; inconclusive = small, poorly fitted or top-dose-only effect, or effect the other way, or a change in a side signal; inactive = no such curve, though single readings can be large or run the other way; the % refers to the polarisation;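 also: polarization taken with two DNA probes labelled with fluorescein and Texas red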
Target sequence (P11308 whole entry, looked up, the tested form may be a part): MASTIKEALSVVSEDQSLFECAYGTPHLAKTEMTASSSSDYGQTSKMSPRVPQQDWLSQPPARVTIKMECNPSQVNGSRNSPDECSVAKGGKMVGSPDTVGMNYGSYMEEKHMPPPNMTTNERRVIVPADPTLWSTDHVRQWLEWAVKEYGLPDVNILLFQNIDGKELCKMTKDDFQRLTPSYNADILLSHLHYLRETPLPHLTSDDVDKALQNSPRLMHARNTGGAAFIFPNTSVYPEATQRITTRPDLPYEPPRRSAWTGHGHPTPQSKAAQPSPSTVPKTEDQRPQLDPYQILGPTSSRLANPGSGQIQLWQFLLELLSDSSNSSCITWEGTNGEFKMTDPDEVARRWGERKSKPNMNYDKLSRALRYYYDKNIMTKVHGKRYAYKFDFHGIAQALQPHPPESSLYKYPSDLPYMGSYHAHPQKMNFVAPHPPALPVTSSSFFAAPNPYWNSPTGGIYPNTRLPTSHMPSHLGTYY
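His-tagged ERG Ets domain (1 uM in the protein solution; 300mM KCl, 50mM Tris-HCl, 1mM EDTA, 1mM DTT, pH 7.5) received compound, then a probe mix of 5 nM fluorescein-DNA and 100nM Texas-615-DNA. Fluorescence polarization was read for both dyes.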
Integrin act MD = activates integrin-mediated alleviation for muscular dystrophy | AID 624291 | Potency, µM (highest dose often 38.3 µM), most hits filed as activators | alpha7betagal myoblasts, beta-gal FDG fluorescence, 48 h | 350,000 compounds, 0.064% hits; also: nearly all actives have a fitted effect of over 60% in size
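alpha7betagal+/- myoblasts (passage 13, 250/well) treated 48 h at 37C with compounds at 1:260 dilution of DMSO stock. Lysed, then beta-galactosidase activity read as FDG fluorescence (ex 480/em 540) after 30 min, with pre-read for autofluorescence.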
VP16 counter = inhibits Gal4-VP16 luciferase reporter, ROR gamma counter-screen; Drosophila S2 Gal4-VP16 UAS-luciferase, luminescence, 20 h; Potency, µM (highest dose often 53.6 µM), most hits filed as inhibitors; 310,000 compounds, 3.5% hits;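 also: Gal4-VP16 expression switched on by copper sulfate through the metallothionein promoter; nearly all actives have a fitted effect of over 50% in size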
RORg inh = ROR gamma (mouse) transcription inhibition; 310,000 compounds, 5.4% hits; P51450; Potency, µM (top dose mostly 53.6 µM), most hits filed as inhibitors; AID 2551; Drosophila S2 Gal4-RORgamma UAS-luciferase reporter, 20 h; also: nearly all actives have a fitted effect of over 60% in size
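Schneider cells (Drosophila), stable Gal4 DBD–ROR gamma + UAS-luc; 1 hr cmpd preincubation; Cu2+ induction 700 uM final; 20 hr ambient; luminescence.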
Each line names hits and unclear results; the compound was inactive in the other large screens. Unless noted, calls follow the shape of the dose curve; as a rule, active = well fitted curve in the direction sought with a large enough effect; inconclusive = small, poorly fitted or top-dose-only effect, or another doubt; inactive = no such curve, though single readings can be large; an effect the other way counts as inactive or inconclusive.

CCc1nc(Nc2ccc3c(c2)OCO3)c2oc3ccccc3c2n1	none
Cc1cc(-n2[nH]c(C)c(C)c2=O)nc(-c2ccccc2O)n1	VP16 counter inconclusive, RORg inh 11µM
COc1ccc(OC)c(Nc2nc(-c3sc(NC(=O)C(C)(C)C)nc3C)cs2)c1	VP16 counter 11µM, RORg inh inconclusive
COc1ccccc1/C=C1\S/C(=N/NC(=O)c2cccc(Br)c2)NC1=O	VP16 counter 0.56µM, RORg inh 0.32µM
Cc1ccc(N(CC(=O)Nc2ccc(C)c(F)c2)S(=O)(=O)c2c(C)n[nH]c2C)cc1	none (no result: Giardia killer, Integrin act MD, VP16 counter, RORg inh)
Cc1ccc(Cn2ncc3c(NN)ncnc32)cc1	VP16 counter inconclusive, RORg inh 13µM
Cc1nc([N+](=O)[O-])cn1CC(=O)c1ccccc1	none
CC(C)[C@@H]1CC[C@@H](C)C[C@H]1OC(=O)C[n+]1cc(-c2ccc(Cl)cc2)n2c1CCCCC2	VP16 counter 11µM, RORg inh inconclusive
O=C(/C=C/c1ccccc1Cl)c1ccccc(=O)c1O	VP16 counter 5.6µM, RORg inh 3.5µM
N[C@@H](Cc1cc(-c2ccc(Cl)cc2Cl)cc(CP(=O)(O)O)c1O)C(=O)O	none (no result: Giardia killer, ERG Ets-DNA blk, Integrin act MD)
COC(=O)c1c(NC(=O)/C=C/C(=O)O)sc(C)c1-c1ccc(C)c(C)c1	RORg inh 4.5µM
O=C(O)COc1ccc2ccccc2c1	none (no result: Giardia killer, ERG Ets-DNA blk, Integrin act MD)
O=C(Cn1c(=O)n(Cc2nc(-c3ccccc3)no2)c(=O)c2cc3c(cc21)OCO3)Nc1cccc(C(F)(F)F)c1	none (no result: Giardia killer, Integrin act MD, VP16 counter, RORg inh)
O=S(=O)(c1ccc(Br)cc1)c1nc(-c2cccs2)oc1SCc1ccccc1F	none (no result: Giardia killer, Integrin act MD, VP16 counter, RORg inh)
CCn1c(C(=O)N2CCCC(C(=O)N3CCN(c4cc(C)ccc4C)CC3)C2)cc2sccc21 (centres undefined)	none (no result: Giardia killer, Integrin act MD, VP16 counter, RORg inh)
COc1cc(/C=N/Nc2nc(N3CCCC3)nc(N3CCCC3)n2)ccc1OCc1ccccc1F	RORg inh inconclusive
O=C(COc1ccccc1)Nc1nnc(-c2ccccc2Cl)o1	none (no result: VP16 counter, RORg inh)
O=C(O)c1ccc2c(c1)N(Cc1ccccc1)C(=O)c1ccccc1S2	none
CCOc1cc(-c2n[nH]c(=S)n2Cc2ccccc2)ccc1OC(F)F	Integrin act MD inconclusive (no result: VP16 counter, RORg inh)
CCCCCC1(C)NC(=S)N(c2ccccc2)N1 (centres undefined)	VP16 counter inconclusive, RORg inh inconclusive
CN1C[C@@H]2[C@@H]3C(=O)N(C)C(=O)[C@@H]3[C@](C)(C1=O)N2C(=O)c1ccccc1	none (no result: VP16 counter, RORg inh)
O=C(Nc1ccccc1OC(F)F)c1ccc(Br)o1	none
C[C@@H]1CN([C@H](C)CO)C(=O)c2cc(NC(=O)Nc3ccc(F)cc3)ccc2O[C@@H](C)CCCCO[C@H]1CN(C)S(=O)(=O)c1cccs1	none (no result: Giardia killer, ERG Ets-DNA blk, VP16 counter, RORg inh)
CCN1C(C)=C(C(=O)OC)C(c2ccccc2)N2C(=O)[C@](O)(C(=O)OC)CC(C#N)=C12 (some centres undefined)	none (no result: Giardia killer, ERG Ets-DNA blk, Integrin act MD)
O=C(CCC1CCCCC1)NCCN1C2=NC[C@@H](Cc3ccccc3)N2C[C@H]1Cc1ccc(O)cc1	VP16 counter 8.91µM, RORg inh 10µM
Cc1cc(C)nc(Nc2n[nH]c(-c3cccc4ccccc34)n2)n1	VP16 counter inconclusive, RORg inh 11µM
CCN1C(=NCCOC)N[C@@H](c2ccccc2)[C@H](C(=O)OC)[C@H]1C	none
C[C@H]1C2=C3C(CC[C@H]4C(OCc5ccc(F)cc5C(F)(F)F)OC[C@](C)([C@@H]34)N(C(=O)OC(C)(C)C)C2)C2COC(=O)OCC21 (some centres undefined)	none (no result: Giardia killer, ERG Ets-DNA blk, Integrin act MD)
COC(=O)c1cc(O)cc(OC)c1Oc1cc(C)cc(O)c1C(=O)O	VP16 counter 7.08µM
CC(NC(=S)NNS(=O)(=O)c1cccc([N+](=O)[O-])c1)c1ccccc1 (centres undefined)	VP16 counter 6.3µM, RORg inh 7.1µM
CCOc1ccccc1-c1nnc2n1N=C(c1cc(OC)ccc1OC)CS2	none (no result: Giardia killer, ERG Ets-DNA blk, Integrin act MD)
O=C(Nc1ccc(N2CCOCC2)cc1)c1ccc([N+](=O)[O-])o1	Giardia killer -85, VP16 counter inconclusive, RORg inh 11µM
CCOC(=O)c1cc2c(nc1N)CC(C)(C)OC2	RORg inh inconclusive
COc1ccccc1C(C[N+](=O)[O-])c1c(N)n(C)c(=O)n(C)c1=O (centres undefined)	VP16 counter 14µM, RORg inh inconclusive
Cc1ccc(C(=O)NC(=S)Nc2ccc(NC(=O)c3cccs3)cc2)cc1[N+](=O)[O-]	VP16 counter 6.31µM, RORg inh 6.31µM
COc1ccc(-c2nc3c4ccccc4ccn3c2CN2CCCCC2)cc1OC	RORg inh inconclusive
Cc1c2ccccc2c(CSC(=N)N)c2ccccc12	VP16 counter inconclusive, RORg inh 11.2µM (no result: Giardia killer, ERG Ets-DNA blk, Integrin act MD)
S=C(NCc1ccccc1Cl)NC1CCCC1	VP16 counter 8.9µM, RORg inh 6.3µM
CCOC(=O)c1cnc(Nc2nc3ccccc3o2)nc1CSC(=S)N(CC)CC	Giardia killer inconclusive, VP16 counter 0.562µM, RORg inh 0.562µM
CCc1cccc(C)c1NC(=O)C(CC)Sc1nncn2c1cc1occc12 (centres undefined)	none (no result: Giardia killer, Integrin act MD, VP16 counter, RORg inh)
S=c1[nH]nc(CN2CCCC2)n1Cc1ccccc1	RORg inh 11.2µM
O=C1CC(NS(=O)(=O)c2cccnc2)CN1c1cccc(F)c1 (centres undefined)	none (no result: VP16 counter, RORg inh)
O=C(NC(=S)Nc1ccccc1N1CCCC1)c1ccco1	none
C=C1SC(Nc2c(C)cc(C)cc2C)=NC12CCCCC2	VP16 counter 0.631µM, RORg inh inconclusive
O=C1/C(=C/c2ccc(F)cc2)CCC1C1CCCC1 (centres undefined)	VP16 counter inconclusive
COC(=O)c1ccc(OCC2c3cc(OC)c(OC)cc3CCN2C(=O)c2ccccc2C)cc1 (centres undefined)	none (no result: Giardia killer, Integrin act MD, VP16 counter, RORg inh)
CCOCCCNC(=O)c1cn(C)c2ccc(S(=O)(=O)N3CCCC3)cc2c1=O	Integrin act MD inconclusive
O=C(c1cccs1)c1no[n+]([O-])c1C(=O)c1cccs1	VP16 counter 11.2µM, RORg inh 11.2µM
O=C(Nc1ccc(O)c2c(=O)cc(-c3ccccc3Cl)oc12)c1cc(Cl)cc(Cl)c1	none (no result: ERG Ets-DNA blk, Integrin act MD)
N#C/C(=C\c1cccnc1)c1ccc([N+](=O)[O-])cc1	VP16 counter 12.6µM, RORg inh inconclusive
CC(C)(C)C(=O)Nc1nnc(-c2ccccc2)c(-c2ccccc2)n1	none
CCOC(=O)Cn1c(=NC(=O)c2cc(-c3cccs3)nc3ccccc23)sc2cc(S(N)(=O)=O)ccc21	VP16 counter 11µM, RORg inh 16µM
S=c1[nH]nc(C2CCCCC2)n1Cc1ccccc1	VP16 counter 7.08µM, RORg inh 2.51µM
Cc1ccc(C)c(N2CCN(C(=O)c3cc4c(=O)oc5ccccc5c4s3)CC2)c1	none (no result: Giardia killer, Integrin act MD, VP16 counter, RORg inh)
CCn1c(-c2cc3ccccc3cc2O)n[nH]c1=S	VP16 counter inconclusive, RORg inh 11µM
Oc1ccc(Br)cc1CNc1cccc2cccnc12	none
c1nc(N2CCOCC2)c2cc(-c3ccoc3)ccc2n1	none (no result: Giardia killer, ERG Ets-DNA blk, Integrin act MD)
Cc1ccc(C(c2c(C)n(C)n(-c3ccccc3)c2=O)c2c(C)n(C)n(-c3ccccc3)c2=O)s1	VP16 counter 7.08µM, RORg inh 4.47µM
CC(C)OC(=O)CCCCCN1C(=O)CSC1=S	ERG Ets-DNA blk inconclusive
CCOc1cc(C2C(C#N)=C(N)OC(C)=C2C(C)=O)cc(Br)c1O (centres undefined)	none (no result: ERG Ets-DNA blk)
O=C(Nc1ccc(N2CCN(C(=O)c3cccs3)CC2)cc1)c1ccc([N+](=O)[O-])o1	VP16 counter inconclusive, RORg inh 13µM (no result: Giardia killer, ERG Ets-DNA blk, Integrin act MD)
Fc1ccc(-c2n[nH]c(=S)n2CC2CCCO2)cc1 (centres undefined)	VP16 counter inconclusive, RORg inh 11µM
Cc1ccc(-n2cccc2/C=C2\C(=N)N3N=C(c4ccco4)SC3=NC2=O)cc1	Giardia killer inconclusive
